This is a sample that favours compounds with a hit; in the whole collection about 8.1% have one here.
Shh pathway inh: blocks Sonic Hedgehog signaling; Shh-LIGHT2 Gli-luciferase reporter, 30 h; inhibition, % (concentration not given with the values); actives 2.1% (n = 22,000); AID 2313;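 active means mean inhibition across valid replicates above about 65%, limit read from the data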;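 further: pathway switched on by Shh-conditioned medium diluted 1 in 25 in low serum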
PD-1 reversal: activators reversing PD-1 mediated T-cell inhibition. primary human CD4 T cells, PD-L1 beads, CellTiter-Glo 96 h. 29,000 tested, under 10 active. activation, % (test concentration not listed); call rule not given here;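 further: 0% = median vehicle wells and 100% = positive control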
NOMO-1 viab: STK33 inhibitor candidate reducing NOMO-1 cell viability | NOMO-1 AML viability, CellTiter-Glo luminescence, 72 h | inhibition, % (no concentration beside the values) | actives 7.5% (n = 37,000) | AID 2330; in the data active means inhibition above about 80%
MITF inh: inhibitors of MITF; TRPM1 promoter luciferase, luminescence, 24 h; inhibition, % (test concentration not listed); actives 0.28% (n = 37,000); in the data active means inhibition above about 85%;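 further: human melanocyte line stably carrying TRPM1 promoter luciferase reporter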
Active calls of the source: *.

Results for C/C=C(/C)C(=O)O[C@H]1C=C(C)C[C@H](OC(=O)c2ccc(O)cc2)C2[C@](O)(C(C)C)CC[C@@]21C (some centres undefined) ?
Shh pathway inh: 10.2; PD-1 reversal: -5.8; NOMO-1 viab: 122.5*; MITF inh: 41.8

Results for C[C@@H]1CN([C@H](C)CO)C(=O)c2cccc(NC(=O)Nc3ccc(F)cc3)c2O[C@H]1CN(C)Cc1ccc(Cl)c(Cl)c1 ?
Shh pathway inh: -25.9; PD-1 reversal: -3.1; NOMO-1 viab: 95.8*; MITF inh: 26.8

How did COc1ccc(NC(=O)Nc2ccc3c(c2)C(=O)N([C@H](C)CO)C[C@H](C)[C@H](CN(C)Cc2ccc4c(c2)OCO4)O3)cc1 do in these assays?
NOMO-1 viab: 97.2*; MITF inh: 8.2

Results for CNc1ccccc1C(=O)OC1OC(C)C(O)C(O)C1O (centres undefined) ?
Shh pathway inh: -1.3; PD-1 reversal: 0.6; NOMO-1 viab: -4.3; MITF inh: -4.1

Results for Cc1ccc(S(=O)(=O)Nc2ccc3c(c2)CC(=O)N([C@H](C)CO)C[C@H](C)[C@H](CN(C)Cc2ccc(C(F)(F)F)cc2)O3)cc1 ?
Shh pathway inh: 7.3; PD-1 reversal: -0.2; NOMO-1 viab: 104.3*; MITF inh: 21.7

How did COc1ccc(Cl)cc1NC(=O)CSc1nnc(N)s1 do in these assays?
PD-1 reversal: -0.5; NOMO-1 viab: 4.3; MITF inh: 2.0

What do the screens show for `COc1ccc(CCNC(=S)NCCc2ccccc2)cc1OC`?
Shh pathway inh: 2.1; PD-1 reversal: 0.0; NOMO-1 viab: 13.3; MITF inh: 16.4

How did Cc1c(Cl)cccc1NC(=O)CSc1nnc(-c2cccc(Cl)c2)n1C do in these assays?
PD-1 reversal: 0.8; NOMO-1 viab: 2.8; MITF inh: 1.1

What do the screens show for `N#Cc1ccccc1NC(=O)CSc1ccccn1`?
Shh pathway inh: -24.3; PD-1 reversal: 0.1; NOMO-1 viab: 27.5; MITF inh: -28.5

What do the screens show for `C[C@H]1CN([C@@H](C)CO)C(=O)c2cc(NC(=O)C3CCCCC3)ccc2O[C@H]1CN(C)Cc1ccc2c(c1)OCO2`?
PD-1 reversal: 0.9; NOMO-1 viab: 91.7*; MITF inh: -2.8

Results for c1cn2c3c(n1)CCCc3c1cc(C3CCCCC3)ccc12 ?
Shh pathway inh: 13.6; PD-1 reversal: -0.2; NOMO-1 viab: 122.9*; MITF inh: -28.3

How did C[C@@H]1CCCCO[C@@H](CN(C)Cc2ccc3c(c2)OCO3)[C@@H](C)CN([C@H](C)CO)C(=O)c2cc(NC(=O)Nc3ccc(F)cc3)ccc2O1 do in these assays?
PD-1 reversal: 1.0; NOMO-1 viab: 16.1; MITF inh: 13.9

Results for Cc1ccc(S(=O)(=O)N(C)C[C@@H]2Oc3c(NC(=O)Nc4ccccc4)cccc3C(=O)N([C@H](C)CO)C[C@@H]2C)cc1 ?
Shh pathway inh: 120.9*; PD-1 reversal: -3.8; NOMO-1 viab: 46.5; MITF inh: 32.1

Results for COc1ccc(S(=O)(=O)Nc2ccc3c(c2)CC(=O)N([C@@H](C)CO)C[C@H](C)[C@@H](CN(C)Cc2ccc(C(F)(F)F)cc2)O3)cc1 ?
Shh pathway inh: 29.6; PD-1 reversal: -0.4; NOMO-1 viab: 112.5*; MITF inh: 44.5

Results for Cn1c(=N)n(CCCOc2ccc(F)cc2)c2ccccc21 ?
Shh pathway inh: 58.1; PD-1 reversal: -2.0; NOMO-1 viab: 93.6*; MITF inh: -14.9

What do the screens show for `Cc1ccc(C(C)C)c(OCCSc2nc(N)cc(N)n2)c1`?
PD-1 reversal: -5.3; NOMO-1 viab: 50.6; MITF inh: 24.8

Results for C[C@H]1CN([C@@H](C)CO)C(=O)Cc2cc(NC(=O)Nc3cccc4ccccc34)ccc2O[C@H]1CN(C)Cc1ccc(C(=O)Nc2ccccc2N)cc1 ?
PD-1 reversal: -1.2; NOMO-1 viab: 105.2*; MITF inh: 10.7

What do the screens show for `COc1ccc(NC(=O)Nc2ccc3c(c2)CC(=O)N([C@@H](C)CO)C[C@@H](C)[C@@H](CN(C)S(=O)(=O)c2ccc(Cl)cc2)O3)cc1`?
Shh pathway inh: 0.9; PD-1 reversal: -0.7; NOMO-1 viab: 35.0; MITF inh: 15.8

How did CN(C)Cc1ccc(C(=O)Oc2ccc(C(C)(C)C)cc2)cc1 do in these assays?
PD-1 reversal: -2.0; NOMO-1 viab: 114.6*; MITF inh: 1.2

How did Cc1cc(C)c2oc(-c3ccc(NC(=O)COc4ccccc4[N+](=O)[O-])cc3)nc2c1 do in these assays?
PD-1 reversal: -0.8; NOMO-1 viab: 31.9; MITF inh: -14.9

Results for Cc1cc(C)c2c(c1C(=O)Nc1cccc(C(F)(F)F)c1)CC(C)(C)C2=O ?
Shh pathway inh: 86.2*; PD-1 reversal: -0.4; NOMO-1 viab: 75.4; MITF inh: 60.4

How did COc1ccc(S(=O)(=O)N(C)C[C@@H]2Oc3c(NC(=O)Nc4ccc(F)cc4)cccc3C(=O)N([C@@H](C)CO)C[C@@H]2C)cc1 do in these assays?
Shh pathway inh: 85.6*; PD-1 reversal: -1.2; NOMO-1 viab: 33.3; MITF inh: 7.1

How did CN1C(=O)C(CC(=O)Nc2ccc(Cl)cc2)N(Cc2ccco2)C1=S (centres undefined) do in these assays?
PD-1 reversal: -11.7; NOMO-1 viab: 152.2*; MITF inh: 15.2

Results for O=C(COc1cccc(NC(=O)c2ccccc2Cl)c1)c1ccc(F)cc1 ?
PD-1 reversal: -0.8; NOMO-1 viab: 18.0; MITF inh: 9.1

Results for COc1ccc(S(=O)(=O)N(C)C[C@@H]2Oc3c(NC(=O)Nc4ccc(C(F)(F)F)cc4)cccc3C(=O)N([C@@H](C)CO)C[C@H]2C)cc1 ?
Shh pathway inh: -11.6; PD-1 reversal: 0.5; NOMO-1 viab: 21.0; MITF inh: 7.7

Results for C[C@H]1CN([C@@H](C)CO)C(=O)c2cccc(NC(=O)Nc3ccc(F)cc3)c2O[C@H]1CN(C)S(=O)(=O)c1ccc(Cl)cc1 ?
Shh pathway inh: 108.0*; PD-1 reversal: -5.7; NOMO-1 viab: 100.3*; MITF inh: 60.6

What do the screens show for `COc1cc(NC(=O)c2ccccc2)c(OC)cc1NC(=O)COc1ccc(Cl)cc1Cl`?
PD-1 reversal: -3.9; NOMO-1 viab: 45.4; MITF inh: -7.9

How did Cc1noc(C)c1NC(=O)Nc1ccc2c(c1)CC(=O)N([C@H](C)CO)C[C@H](C)[C@H](CN(C)Cc1ccc(C(=O)Nc3ccccc3N)cc1)O2 do in these assays?
PD-1 reversal: 0.6; NOMO-1 viab: 136.7*; MITF inh: 9.7

How did COc1cc(Cl)c(C(F)(F)F)cc1NC(=O)c1c(OC)cccc1OC do in these assays?
Shh pathway inh: 5.0; PD-1 reversal: 1.2; NOMO-1 viab: 43.0; MITF inh: 2.0

Results for COc1cc(C2C3=C(CCCC3=O)Nc3[nH]c(=O)[nH]c(=O)c32)cc(OC)c1OC (centres undefined) ?
Shh pathway inh: 23.2; PD-1 reversal: -0.2; NOMO-1 viab: 21.8; MITF inh: -10.9

How did COc1ccc(CC(=O)Nc2cccc(-c3nnc(-c4ccc(C)cc4)o3)c2)cc1OC do in these assays?
PD-1 reversal: 1.1; NOMO-1 viab: 122.3*; MITF inh: 100.9*
